Test results reported in PubChem BioAssay (NCATS).
Unmarked numbers belong to inactive results. Inconclusive results are not listed. The source made the active and inactive calls. Calls come from the whole dose curve; as a rule, active = well fitted curve in the direction sought with a large enough effect; inconclusive = small, poorly fitted or top-dose-only effect, or another doubt; inactive = no such curve, though single readings can be large; an effect the other way counts as inactive or inconclusive.

Target: Pyruvate kinase PKM (Homo sapiens) (UniProt P14618)
Sequence (P14618 whole entry, looked up): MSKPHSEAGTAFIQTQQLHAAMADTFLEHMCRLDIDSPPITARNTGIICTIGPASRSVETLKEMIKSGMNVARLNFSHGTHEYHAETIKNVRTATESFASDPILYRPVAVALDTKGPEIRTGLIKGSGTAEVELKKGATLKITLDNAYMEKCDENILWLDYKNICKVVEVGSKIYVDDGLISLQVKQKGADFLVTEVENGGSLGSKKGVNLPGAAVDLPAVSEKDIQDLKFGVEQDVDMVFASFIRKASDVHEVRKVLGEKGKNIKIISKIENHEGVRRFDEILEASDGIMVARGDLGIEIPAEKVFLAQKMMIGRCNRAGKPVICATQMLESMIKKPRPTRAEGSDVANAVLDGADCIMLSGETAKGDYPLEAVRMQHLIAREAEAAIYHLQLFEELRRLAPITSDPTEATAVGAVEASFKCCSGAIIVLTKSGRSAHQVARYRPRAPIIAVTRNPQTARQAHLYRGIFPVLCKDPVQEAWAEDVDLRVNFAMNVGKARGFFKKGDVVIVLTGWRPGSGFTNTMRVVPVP
Test: qHTS Assay for Inhibitors of Human Muscle Pyruvate Kinase (AID 958)
Conditions: purified human PKM enzyme activity; series mostly up to 57.5 µM; activity change, negative = inhibition: at the top concentration
Method in brief: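 ATP production by PKM2 detected via luciferase luminescence after 1 h room-temperature reaction (0.1 nM enzyme, PEP at Km 0.5 mM, ADP 0.1 mM, pH 7.2 imidazole buffer). Inhibition scaled to no-enzyme control; activation referenced to 0.3 nM enzyme wells.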

SMILES	activity change, negative = inhibition	Potency
CN1CCc2cc(O)cc3c2[C@H]1Cc1ccc(O)c(O)c1-3	36.4%	
O=c1c2ccccc2[se]n1-c1ccccc1		10 µM (active)
O=C(O)c1cc[c]([Hg][Cl])cc1		2.51 µM (active)
CN(N=O)c1ccc(O)c(O)c1	47.3%	
CN(N=O)c1cc(O)ccc1O	22.7%	

Target: Pyruvate kinase (Leishmania mexicana) (UniProt Q27686)
Sequence (Q27686 2-499 E452W): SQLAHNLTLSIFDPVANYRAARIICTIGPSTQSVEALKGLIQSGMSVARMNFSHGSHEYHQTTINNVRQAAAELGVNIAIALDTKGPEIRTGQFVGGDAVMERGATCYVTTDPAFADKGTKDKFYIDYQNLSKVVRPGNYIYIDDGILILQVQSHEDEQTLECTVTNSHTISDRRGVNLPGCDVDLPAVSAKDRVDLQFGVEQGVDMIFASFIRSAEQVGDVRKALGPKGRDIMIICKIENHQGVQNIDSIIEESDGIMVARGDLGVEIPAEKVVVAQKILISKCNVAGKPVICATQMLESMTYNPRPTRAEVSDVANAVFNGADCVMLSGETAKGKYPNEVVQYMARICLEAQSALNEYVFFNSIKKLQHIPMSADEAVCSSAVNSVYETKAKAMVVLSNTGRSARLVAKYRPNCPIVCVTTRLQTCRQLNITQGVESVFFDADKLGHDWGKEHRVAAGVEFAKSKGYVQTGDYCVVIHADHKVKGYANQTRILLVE
Test: qHTS Validation Assay for Activators of Leishmania Mexicana Pyruvate Kinase (AID 959)
Conditions: purified L. mexicana pyruvate kinase, enzyme activity; series mostly up to 57.5 µM; activity change, positive = activation: at the top concentration
Method in brief: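 An endpoint luciferase assay: 0.2 nM LmPYK E451W turns over 0.5 mM PEP with 0.1 mM ADP for 1 h at room temperature, pH 7.2, before PKLight addition. Values are normalized to DMSO-only wells.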

SMILES	activity change, positive = activation	Potency
O=c1c2ccccc2[se]n1-c1ccccc1	-100%	
O=C(O)c1cc[c]([Hg][Cl])cc1	-76.5%	
CN(N=O)c1cc(O)ccc1O		3.16 µM (active)
